Hit rate of the full screen: of about 5,600 compounds, about 390 (7%) showed an effect of 50% or more. The sample holds strong results, similar compounds and a random draw of the others, so the mix is not that of the screen.

The inhibition is the drop in the measured response relative to a control, in per cent.

For this assay, the target named is T1, Protein deacetylase HDAC6 (Homo sapiens) (UniProt Q9UBN7).
T1 sequence (whole entry): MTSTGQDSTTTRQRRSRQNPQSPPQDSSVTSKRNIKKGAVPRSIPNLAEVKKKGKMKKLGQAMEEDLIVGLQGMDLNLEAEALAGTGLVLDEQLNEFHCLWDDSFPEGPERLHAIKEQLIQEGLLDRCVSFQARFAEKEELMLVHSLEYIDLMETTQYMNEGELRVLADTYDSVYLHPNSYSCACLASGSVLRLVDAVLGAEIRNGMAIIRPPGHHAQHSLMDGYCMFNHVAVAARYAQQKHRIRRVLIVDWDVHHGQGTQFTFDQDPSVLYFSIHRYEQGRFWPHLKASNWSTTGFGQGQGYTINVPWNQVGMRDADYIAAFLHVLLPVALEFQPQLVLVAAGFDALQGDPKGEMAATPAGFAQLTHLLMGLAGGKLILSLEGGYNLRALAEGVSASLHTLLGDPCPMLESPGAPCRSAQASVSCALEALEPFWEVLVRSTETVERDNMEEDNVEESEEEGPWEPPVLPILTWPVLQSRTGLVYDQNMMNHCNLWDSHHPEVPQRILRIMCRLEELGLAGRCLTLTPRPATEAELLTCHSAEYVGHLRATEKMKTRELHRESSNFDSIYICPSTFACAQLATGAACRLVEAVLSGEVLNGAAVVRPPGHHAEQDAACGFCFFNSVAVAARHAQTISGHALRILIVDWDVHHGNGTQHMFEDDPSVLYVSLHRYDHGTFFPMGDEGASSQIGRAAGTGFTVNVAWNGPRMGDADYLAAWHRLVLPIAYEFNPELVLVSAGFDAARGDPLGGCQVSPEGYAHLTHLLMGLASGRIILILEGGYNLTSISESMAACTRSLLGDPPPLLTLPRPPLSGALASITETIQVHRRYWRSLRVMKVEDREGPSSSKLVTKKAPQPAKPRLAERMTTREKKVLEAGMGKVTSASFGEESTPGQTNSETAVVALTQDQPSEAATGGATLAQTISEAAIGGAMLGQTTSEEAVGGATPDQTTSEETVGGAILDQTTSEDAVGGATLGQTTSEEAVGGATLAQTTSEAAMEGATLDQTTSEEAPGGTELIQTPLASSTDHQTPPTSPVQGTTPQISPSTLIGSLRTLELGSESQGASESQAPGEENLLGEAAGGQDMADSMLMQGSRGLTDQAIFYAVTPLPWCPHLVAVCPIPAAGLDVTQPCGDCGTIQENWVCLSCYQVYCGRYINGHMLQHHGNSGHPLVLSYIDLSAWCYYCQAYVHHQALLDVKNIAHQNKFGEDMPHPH
The note with it: at 10 µM.
Turning to `COc1cc(/C=C(\C#N)C(N)=O)cc(CSc2nc3ccccc3s2)c1O`, the inhibition was 17.9%.

With `CCCCc1ccc(NS(=O)(=O)c2ccc(F)cc2)cc1`, the inhibition came out at 18.6%.

As to `O=C(c1ccc(OCCN2CCCCC2)cc1)c1c(-c2ccc(O)cc2)sc2cc(O)ccc12`, the inhibition turned out to be 38.5%.

As for `Cn1cnc2[nH]c(=O)[nH]c(=O)c21`, the inhibition turned out to be 9.47%.

Take `COc1ccc(O)cc1`: the inhibition stood at 19.4%.

For the compound `COC(=O)C1=C(C)NC(C)=C(C(=O)O[C@@H]2CCCN(Cc3ccccc3)C2)[C@@H]1c1cccc([N+](=O)[O-])c1`, the inhibition was 16.7%.

Consider `COC(=O)c1ccccc1O`, for which the inhibition turned out to be 25.3%.

As for `Cc1cccc(Nc2cc(Cl)nc(SCC(=O)O)n2)c1C`, the inhibition was found to be 9.22%.

For the compound `COC(=O)Nc1nc2cc(SC(C)C)ccc2[nH]1`, the inhibition was determined as 79.4%.

Consider `COc1ccc2cc([C@H](C)C(=O)O)ccc2c1`, for which the inhibition is -2.33%.

In the case of `O=C(Nc1ccc(Oc2ccc(Cl)cn2)c(Cl)c1)c1ccccn1`, the inhibition was 44.2%.

As to `O=C1c2ccccc2-c2n[nH]c3cccc1c23`, the inhibition worked out at 88.8%.

As to `O=C(CCNNC(=O)c1ccncc1)NCc1ccccc1`, the inhibition was -0.28%.

Take `O=C(O)CCc1c[nH]c2ccccc12`: the inhibition was 6.28%.

As to `NS(=O)(=O)c1cc(C(=O)O)cc(N2CCCC2)c1Oc1ccccc1`, the inhibition was found to be 1.91%.

For the compound `Nc1n[nH]c2nc3ccccc3nc12`, the inhibition was 53.6%.

`CN1c2c([nH]c(N)nc2=O)NC[C@@H]1CNc1ccc(C(=O)N[C@@H](CCC(=O)O)C(=O)O)cc1`: the inhibition was 11.1%.

In the case of `CN(C)CCCN1c2ccccc2Sc2ccc(Cl)cc21`, the inhibition amounted to 59.7%.

With `c1ccc2cc(C3=NCCN3)ncc2c1`, the inhibition came to 3.66%.

For the compound `CC1(C)CNc2cc(NC(=O)c3cccnc3NCc3ccncc3)ccc21`, the inhibition amounted to 87.1%.

`N=C(N)NCc1cccc(I)c1`: the inhibition was 13.7%.

Consider `Cc1ccc(Oc2ccccc2-c2csc(N=C3NCCCN3)n2)c(C)c1`, for which the inhibition amounted to 38.2%.

For `COc1ccc(COc2ccc(CC#N)cc2)cc1`, the inhibition was 28.5%.

As to `CC/C(=C(\c1ccc(O)cc1)c1ccc(OCCNC)cc1)c1ccccc1`, the inhibition was found to be -4.99%.

Consider `COc1ccc(-c2cc(=O)c3c(O)cc(O[C@@H]4O[C@H](CO[C@@H]5O[C@@H](C)[C@H](O)[C@@H](O)[C@H]5O)[C@@H](O)[C@H](O)[C@H]4O)cc3o2)cc1O`, for which the inhibition was 30.2%.

Take `COc1ccc(-c2cc(=O)c3c(OC)c(OC)c(OC)c(OC)c3o2)cc1OC`: the inhibition was -2.26%.

As to `CC(C)=CCC[C@](C)(O)[C@@H]1CC=C(C)CC1`, the inhibition is 18.6%.

Take `O=C(O)c1cc2occc2[nH]1`: the inhibition was 21.7%.

With `C[C@@]12CCC3[C@@](CC[C@@H]4[C@](C)(C(=O)O)CCC[C@@]34C)(CC1=O)C2` (some centres undefined), the inhibition came out at 11.5%.

With `Nc1nc2cc(-c3ccc4ncc(C(=O)N5CCOCC5)n4c3)ccc2o1`, the inhibition amounted to 17.8%.

For `C[C@@H](c1nc(-c2ccc(C#N)cc2)cs1)[C@](O)(Cn1cncn1)c1ccc(F)cc1F`, the inhibition was determined as 13.6%.

For the compound `Cc1c(-c2ccccc2F)[nH]c(N)c1C#N`, the inhibition worked out at 28.6%.

Take `COc1cccc(/C=N/C=N/c2cccc(OC)c2)c1`: the inhibition was determined as 99.8%.

In the case of `O=c1c(O)c(-c2cc(O)c(O)c(O)c2)oc2cc(O)cc(O)c12`, the inhibition came out at 100%.

As for `COC(=O)Nc1nc2cc(C(=O)c3ccccc3)ccc2[nH]1`, the inhibition was -5.79%.

`Cc1cccc(CCN2CCC(C(=O)c3ccc(NS(C)(=O)=O)cc3)CC2)n1`: the inhibition worked out at 25.6%.

Turning to `C/C(=C\CNc1ncnc2[nH]cnc12)CO`, the inhibition was 5.74%.

For `CCS(=O)(=O)c1cccc(-c2cc(C(=O)NC3CCN(C)CC3)c(C)c3[nH]c4ncc(C)cc4c23)c1`, the inhibition was determined as 12.4%.

Regarding `Cc1cc(O)c(C(=O)N[C@@H](C(=O)N[C@@H]2C(=O)N3C(C(=O)O)=C(CSc4nnnn4C)CS[C@H]23)c2ccc(O)cc2)cn1`, the inhibition is 29%.

In the case of `Cc1cc([C@@H](C)Nc2ccccc2C(=O)O)c2nc(N3CCOCC3)cc(=O)n2c1`, the inhibition worked out at 92.5%.

In the case of `CCOC(=O)c1cc(C#N)c(N2CCC(C(=O)NS(=O)(=O)Cc3ccccc3)CC2)nc1C`, the inhibition was 21.9%.

On to `c1ccc(Cn2c(-c3ccc(OC[C@H](C4CCNCC4)n4c(-c5ccccc5)nc5ccccc54)cc3)nc3ccccc32)cc1`, for which the inhibition is 5.68%.

With `Cc1ccc(C(=O)c2cc(O)c(O)c([N+](=O)[O-])c2)cc1`, the inhibition came out at -8.08%.

`O=C(COc1ccc(C(=O)c2ccccc2)cc1)NC1CCN(Cc2ccccc2)CC1`: the inhibition was -4.58%.

In the case of `CCCC(=O)O[C@]1(C(=O)CO)CCC2[C@@H]3CCC4=CC(=O)CC[C@]4(C)C3[C@@H](O)C[C@@]21C` (some centres undefined), the inhibition turned out to be 13.5%.

`OCCN1CCN(CC/C=C2/c3ccccc3Sc3ccc(Cl)cc32)CC1`: the inhibition turned out to be 89.6%.

On to `O=C(OCCOCCO)c1ccccc1Nc1cccc(C(F)(F)F)c1`, for which the inhibition stood at 46.4%.

With `CCO/N=C(/C(=O)NC1C(=O)N2C(C(=O)O)=C(Sc3nc(-c4cc[n+](C)cc4)cs3)CS[C@H]12)c1nsc(NP(=O)(O)O)n1` (some centres undefined), the inhibition is 20.6%.

`COc1ccc(C(=O)/C(Cc2cc(OC)c(OC)c(OC)c2)=C(\C(=O)O)c2ccc3c(c2)OCO3)cc1`: the inhibition worked out at 26.5%.

Take `CC(=O)Nc1ccc(C(=O)Nc2ccccc2N)cc1`: the inhibition is -0.35%.

For `COc1cc(OC)cc(C(=O)NNC(=O)Nc2cccc3ccccc23)c1`, the inhibition amounted to 9.39%.

Turning to `Cn1ccc2cc(NC(=O)Nc3cccnc3)ccc21`, the inhibition came to 88.1%.

Take `C#C[C@]1(O)CC[C@H]2[C@@H]3CCC4=CC(=O)CC[C@@H]4[C@H]3CC[C@@]21CC`: the inhibition was -8.51%.

For `Clc1ccc2nsnc2c1NC1=NCCN1`, the inhibition is -9.25%.

Take `CC(C)CN(C[C@@H](O)[C@H](Cc1ccccc1)NC(=O)O[C@H]1CCOC1)S(=O)(=O)c1ccc(N)cc1`: the inhibition is 1.38%.

In the case of `N=C(N)NC(=N)N1CCOCC1`, the inhibition worked out at -0.5%.

Take `CCCCCCCCCCCCCCCC[N+](C)(C)Cc1ccccc1`: the inhibition turned out to be 36.2%.

As for `COc1ccc(-c2cc(=O)c3c(OC)c(OC)c(OC)c(OC)c3o2)cc1`, the inhibition stood at 44.4%.

As to `CC(C)(O)c1coc(S(=O)(=O)NC(=O)Nc2c3c(cc4c2CCC4)CCC3)c1`, the inhibition was -9.36%.

Turning to `CCc1cc(C(C)=O)c(O)cc1OCCCCCC(C)(C)c1nn[nH]n1`, the inhibition turned out to be 8.67%.

Consider `O=[N+]([O-])c1cc2nc(O)c(O)nc2cc1[N+](=O)[O-]`, for which the inhibition was -5.28%.

With `CCOC(=O)c1ccc(C#Cc2ccc3c(c2)C(C)(C)CCS3)nc1`, the inhibition was 22.8%.

Consider `Cc1cccc(C#Cc2ccccc2)n1`, for which the inhibition amounted to 101%.

Take `CC(C(=O)O)c1ccc2c(c1)CC(=O)c1ccccc1S2` (centres undefined): the inhibition was -3.14%.
